PubChem BioAssay AID602449 (Sanford-Burnham Center for Chemical Genomics, 2012)
Out of some 360,000 compounds screened, about 5,000 (1.4%) were called active.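 The calls were made as follows: active = inhibition of 50% or more, scaled per plate between neutral and stimulator controls; inactive = the rest.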 Many of the other results were omitted from the sample, so actives are more common in it than they were.

Test: blockers of Ca2+-induced mitochondrial swelling – biochemical, isolated mouse mitochondria, absorbance, primary screen (AID 602449);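 also: 0% = DMSO wells given calcium and 100% = 1 mM EGTA wells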
Settings: 30 min, at 10 µM, hits give high values

inhibition, active:
Cc1ccc(NC(=O)COc2ccc(-n3ccnc3)cc2)cc1Cl 83.4%
N=c1n(Cc2ccc(Cl)cc2)c2ccccc2n1CC(O)c1ccco1 (centres undefined) 83.7%
CSCCC(NC(=O)c1cc([N+](=O)[O-])cc([N+](=O)[O-])c1)c1nc2ccccc2[nH]1 (centres undefined) 50.8%
CCCCCOC(=O)NCCOC(=O)Nc1ccc(C(=O)OCC)cc1 62.1%
O=C(Nc1ccc2ccccc2c1)Nc1ccc2snnc2c1 99.8%
O=C(Cc1cccc2ccccc12)NNC(=O)Nc1ccc(Cl)cc1 72.6%
N#CCCN(C(=S)Nc1ccc(Cl)c(Cl)c1)C1CCCCC1 64.3%
C=CCSc1nsc(NC(=O)Nc2cccc(C(C)=O)c2)n1 97.4%
N#Cc1c(-c2cccs2)nc(SCC(=O)c2ccc(Br)cc2)[nH]c1=O 53.9%
O=C(Cc1c(F)cccc1Cl)Nc1ncc([N+](=O)[O-])s1 61.9%
Cc1cccc(COc2ccccc2/C=N/Nc2ccc([N+](=O)[O-])cc2)c1 69.1%
O=[N+]([O-])c1ccc(NS(=O)(=O)c2ccccc2)c(Cl)c1 86.7%
O=C(Nc1nnc(SCc2ccc(Cl)cc2Cl)s1)C1COc2ccccc2O1 (centres undefined) 70%
O=C(Nc1ccc(Cl)cc1)Nc1ccc(Oc2cccnc2)nc1 82.5%

inhibition, inactive:
Cc1ccc(CNC(=O)[C@@H](NC(=O)Cc2ccccc2)C(C)C)cc1 0.5%
CCOC(=O)NC(C(F)(F)F)(C(F)(F)F)P(=O)(c1ccccc1)c1ccccc1 -3.1%
CC(=O)c1c(C)[nH]c(C(=O)OCC(=O)Nc2c(C)cccc2C)c1C 1.5%
Cc1nn(-c2ccccc2)c2c1c(C)c(CCC(=O)NCC1CCCO1)c(=O)n2C (centres undefined) 1.8%
CCOC(=O)c1ccc(NC(=S)N2CCCC2)cc1 -9.2%
Nc1nc(CSc2nnnn2-c2ccccc2)nc(Nc2ccccc2)n1 0%
O=C1c2ccccc2C(=O)C1C(=O)C1CC1 -0.9%
CCOC(=O)c1cnc(Nc2nc3ccccc3o2)nc1CSC(=S)N1CCCCC1 1.4%
CC1=C(C(=O)N(C)C)CC(CC(=O)NCCc2ccccn2)C(=O)N1CCC1=CCCCC1 (centres undefined) -0.3%
CC(=O)NS(=O)(=O)c1ccc2c(c1)Cc1cc(S(=O)(=O)NC(C)=O)ccc1-2 0.4%
N=c1n(CCc2ccccc2)c2ccccc2n1Cc1ccccc1F 8.3%
Nc1ccc(OCC(O)C[n+]2ccc(CCS(=O)(=O)[O-])cc2)cc1 (centres undefined) -2.1%
COC(=O)c1ccc(CNC(=O)C2CCC(=O)N(Cc3cccc(F)c3)C2)cc1 (centres undefined) -0.2%
Cc1ccc(NS(=O)(=O)c2ccc(F)cc2)nc1 -0.6%
O=C(CN1CCN(C(=S)NC2CCCC2)CC1)Nc1ccc(Oc2ccccc2)cc1 5.8%
O=C(COC(=O)c1cnccn1)Nc1ccc(Cl)cc1C(F)(F)F -0.1%
CC[C@@H](C)[C@@H]1CN([C@@H](C)CN2CCC[C@H]2CN2C(N)=NC[C@H]2C(C)C)C(=N)N1CCc1ccc(Cl)c(Cl)c1 -0.6%
CCO/N=C(/C)c1c(O)cc(-c2ccccc2)n(-c2ccccc2)c1=O 8.8%
CC(=O)Oc1ccc(OC(C)=O)c2c1C1C=CC2CC1 -0.2%
CC1(C(=O)NS(=O)(=O)c2cccc(F)c2)CCN1C(=O)Cc1cc(F)ccc1F (centres undefined) -0.4%
O=C(NC1C2CC3CC(C2)CC1C3)c1ccc(N2CCNCC2)c([N+](=O)[O-])c1 (centres undefined) -2.4%
COc1ccc(NC(=O)NCCN2CCN(c3ccc(C)cc3)CC2)c(Cl)c1 0.3%
C[C@H](CO)N1C[C@H](C)[C@@H](CN(C)S(=O)(=O)c2ccc(F)cc2)Oc2ccc(NC(=O)CCC(F)(F)F)cc2C1=O 0.8%
CC1CCCC(C)N1C(=O)COC(=O)c1ccccc1C(=O)c1ccccc1 (centres undefined) -1.2%
Cc1ccc(C)c(S(=O)(=O)N2CCN(CC(=O)Nc3ccc([N+](=O)[O-])cc3)CC2)c1 7.1%
Cc1ccc(OC(=O)c2c(C)nn(-c3ccccc3)c2C)cc1 -0.9%
Cc1cc(C)c(C)c(S(=O)(=O)Nc2cccnc2)c1C 1.4%
C=CCNC(=O)CCCC(=O)NCC=C 1.2%
CCOC(=O)C1CCCN(C(=O)c2cccc3ccccc23)CC1 (centres undefined) 0%
CN1CCN(CCCCOc2cccc3ccccc23)CC1 -0.6%
CC1CC(C)CN(CCOc2cccc3ccccc23)C1 (centres undefined) -1.7%
O=C(CN1C(=O)CC(c2ccccc2)=Nc2ccccc21)NC1CCCCC1 -0.4%
O=C1NCCn2nc3ccccc3c21 2.9%
CCc1nc2c(=O)[nH]cnc2o1 -1.8%
Cc1cc(S(=O)(=O)N2CCOCC2)ccc1OCC(=O)Nc1cccc(C(F)(F)F)c1 -0.9%
O=C(c1ccncc1)N1CCN(S(=O)(=O)c2cccc([N+](=O)[O-])c2)CC1 -0.5%
O=C(OC1CCOC1=O)c1cccc(S(=O)(=O)Nc2ccc(F)cc2)c1 (centres undefined) 2.8%
CNC(=O)c1ccsc1NC(=O)c1ccc(S(=O)(=O)N2CCc3ccccc32)cc1 0.6%
O=S(=O)(Nc1ccc(Oc2ncccn2)c(Cl)c1)c1ccc(F)cc1 -1.6%
O=C(c1ccc2c(c1)OCCO2)C1CCN(S(=O)(=O)c2cccc(F)c2)CC1 -4.7%
CCCc1cc(=O)[nH]c(SCC(=O)Nc2sc3c(c2C#N)CCCC3)n1 4%
COc1ccc(CCNC(=O)c2ccccc2-c2ccccc2C(=O)O)cc1OC -0.5%
C[C@H](NS(=O)(=O)c1ccc(Cl)cc1)C(=O)OCC(=O)N1CCOCC1 1.4%
CCOc1ncccc1C(=O)N(CC)CC(=O)Nc1ccc(NC(C)=O)cc1 -0.1%
C=C(C)Cn1c(N2CCN(CC)CC2)nc2c1c(=O)[nH]c(=O)n2C -0.4%
COc1ccc(S(=O)(=O)N2CCCCC2)cc1C(=O)NC1CCS(=O)(=O)C1 (centres undefined) 0.2%
COc1cccc(NC(=O)C(Sc2nnnn2C)c2ccccc2)c1 (centres undefined) -1.4%
CCCCn1c(N)c(N(CCC(C)C)C(=O)c2ccc([N+](=O)[O-])o2)c(=O)[nH]c1=O -0.3%
O=C(CSc1ncn[nH]1)Nc1nc(-c2cccc([N+](=O)[O-])c2)cs1 8.3%
CCCCN(C(=O)/C=C/c1ccco1)c1c(N)n(CC(C)C)c(=O)[nH]c1=O 0%
